Legend:
Experiment in all cases: DAPPL (digital affinity profiling via proximity ligation, sequencing); 10 mM Tris-HCl pH 7.5, 50 mM NaCl, 1 mM DTT, 4% glycerol, room temperature, 30 min; GST-TFs on glutathione beads, 16-mer random dsDNA library, 0.1% formaldehyde crosslink after washing; high values mean tight binding
Settings in all cases: protein: recombinant; tags: N-terminal GST; dsDNA, one strand shown
FLI1 = biological target: T1, FLI1 (Homo sapiens, UniProt Q01543 1-452)
T1 sequence: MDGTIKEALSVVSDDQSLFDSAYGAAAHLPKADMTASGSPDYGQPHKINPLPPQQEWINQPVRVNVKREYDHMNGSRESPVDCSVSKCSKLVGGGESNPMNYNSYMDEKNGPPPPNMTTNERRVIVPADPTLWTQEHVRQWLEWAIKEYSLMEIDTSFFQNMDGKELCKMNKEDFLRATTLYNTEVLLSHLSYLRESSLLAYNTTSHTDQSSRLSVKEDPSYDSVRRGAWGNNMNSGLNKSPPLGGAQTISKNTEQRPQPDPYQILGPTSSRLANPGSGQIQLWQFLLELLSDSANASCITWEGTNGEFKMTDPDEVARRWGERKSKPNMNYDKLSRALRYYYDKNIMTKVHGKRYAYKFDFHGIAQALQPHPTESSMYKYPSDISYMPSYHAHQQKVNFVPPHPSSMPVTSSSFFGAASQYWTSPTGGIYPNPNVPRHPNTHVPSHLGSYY
In short: (§1)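 Each value of binding signal is a hexamer's read frequency for a factor divided by the same hexamer's frequency in the tag-only sample. Barcoded, bead-captured GST fusions of human transcription factors made in yeast were pooled with that sample and incubated with 200 nmole of a random double-stranded 16-mer DNA library in Tris/NaCl/DTT/glycerol buffer at room temperature for 30 min. Washing, 0.1% formaldehyde crosslinking, proximity ligation, PCR and Illumina NextSeq500 sequencing followed.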

ELK1 = biological target: T2, ELK1 (Homo sapiens, UniProt P19419 1-428)
T2 sequence: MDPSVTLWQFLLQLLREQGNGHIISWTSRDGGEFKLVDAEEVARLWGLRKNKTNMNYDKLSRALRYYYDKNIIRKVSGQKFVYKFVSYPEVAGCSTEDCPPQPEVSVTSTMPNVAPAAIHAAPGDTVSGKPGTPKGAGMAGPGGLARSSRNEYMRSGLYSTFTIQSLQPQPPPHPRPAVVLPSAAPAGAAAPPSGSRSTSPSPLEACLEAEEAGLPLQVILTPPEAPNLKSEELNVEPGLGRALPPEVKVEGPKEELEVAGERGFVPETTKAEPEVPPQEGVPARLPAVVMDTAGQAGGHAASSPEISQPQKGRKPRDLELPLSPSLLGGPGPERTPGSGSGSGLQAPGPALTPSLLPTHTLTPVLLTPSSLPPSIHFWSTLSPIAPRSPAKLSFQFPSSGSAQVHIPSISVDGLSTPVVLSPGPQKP
In short: as §1

GABPA = biological target: T3, GABPA (Homo sapiens, UniProt Q06546 1-454)
T3 sequence: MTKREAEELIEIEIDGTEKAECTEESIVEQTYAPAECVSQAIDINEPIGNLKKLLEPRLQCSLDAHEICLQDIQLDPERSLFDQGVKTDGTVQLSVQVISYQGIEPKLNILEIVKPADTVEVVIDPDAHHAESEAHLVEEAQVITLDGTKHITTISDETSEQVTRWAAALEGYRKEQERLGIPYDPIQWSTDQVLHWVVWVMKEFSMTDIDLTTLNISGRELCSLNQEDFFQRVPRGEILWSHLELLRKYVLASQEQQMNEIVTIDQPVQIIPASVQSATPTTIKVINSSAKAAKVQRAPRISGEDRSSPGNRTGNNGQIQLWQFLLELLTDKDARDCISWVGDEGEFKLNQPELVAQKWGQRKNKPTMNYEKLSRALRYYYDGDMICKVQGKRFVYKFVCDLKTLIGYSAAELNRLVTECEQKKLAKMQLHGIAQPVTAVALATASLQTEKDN
In short: as §1

ERG = biological target: T4, ERG (Homo sapiens, UniProt P11308 1-479)
T4 sequence: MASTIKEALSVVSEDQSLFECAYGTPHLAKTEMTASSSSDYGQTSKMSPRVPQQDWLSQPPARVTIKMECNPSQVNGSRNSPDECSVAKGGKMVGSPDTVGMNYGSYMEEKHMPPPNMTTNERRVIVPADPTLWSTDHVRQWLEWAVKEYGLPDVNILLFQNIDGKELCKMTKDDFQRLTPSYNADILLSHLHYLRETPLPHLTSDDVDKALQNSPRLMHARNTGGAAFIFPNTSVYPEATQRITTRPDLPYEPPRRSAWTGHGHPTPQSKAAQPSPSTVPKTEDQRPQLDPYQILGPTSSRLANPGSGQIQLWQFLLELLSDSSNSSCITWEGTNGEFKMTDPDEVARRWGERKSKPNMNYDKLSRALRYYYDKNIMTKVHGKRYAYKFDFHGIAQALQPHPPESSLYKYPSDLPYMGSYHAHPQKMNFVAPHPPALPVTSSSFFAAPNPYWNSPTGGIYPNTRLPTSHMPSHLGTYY
In short: as §1

ELF1 = ELF1 (Homo sapiens, UniProt P32519 1-619)
In short: as §1

EHF = biological target: T5, EHF (Homo sapiens, UniProt Q9NZC4 1-300)
T5 sequence: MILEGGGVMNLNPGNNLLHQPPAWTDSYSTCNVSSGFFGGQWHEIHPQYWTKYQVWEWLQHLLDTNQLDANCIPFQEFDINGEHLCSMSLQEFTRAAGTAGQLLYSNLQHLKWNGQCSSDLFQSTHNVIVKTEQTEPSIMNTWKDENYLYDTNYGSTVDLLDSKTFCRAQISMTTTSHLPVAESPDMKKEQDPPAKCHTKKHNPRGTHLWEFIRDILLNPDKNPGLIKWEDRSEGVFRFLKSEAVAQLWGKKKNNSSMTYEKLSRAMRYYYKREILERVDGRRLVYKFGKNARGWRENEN
In short: as §1

SPI1 = SPI1 (Homo sapiens, UniProt P17947 1-270)
In short: as §1

SPIB = SPIB (Homo sapiens, UniProt Q01892 1-262)
In short: as §1

ELK3 = biological target: T6, ELK3 (Homo sapiens, UniProt P41970 1-407)
T6 sequence: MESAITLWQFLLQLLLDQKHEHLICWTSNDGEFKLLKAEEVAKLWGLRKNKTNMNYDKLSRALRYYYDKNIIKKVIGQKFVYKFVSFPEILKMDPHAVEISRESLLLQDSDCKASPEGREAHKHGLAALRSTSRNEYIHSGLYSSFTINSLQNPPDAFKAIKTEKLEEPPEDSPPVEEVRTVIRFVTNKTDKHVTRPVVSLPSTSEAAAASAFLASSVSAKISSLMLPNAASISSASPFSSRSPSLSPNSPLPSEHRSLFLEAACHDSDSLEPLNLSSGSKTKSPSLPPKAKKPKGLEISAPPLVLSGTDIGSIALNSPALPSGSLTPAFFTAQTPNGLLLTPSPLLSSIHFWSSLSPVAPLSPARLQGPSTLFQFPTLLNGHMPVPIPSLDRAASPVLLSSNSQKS
In short: as §1

FEV = biological target: T7, FEV (Homo sapiens, UniProt Q99581 1-238)
T7 sequence: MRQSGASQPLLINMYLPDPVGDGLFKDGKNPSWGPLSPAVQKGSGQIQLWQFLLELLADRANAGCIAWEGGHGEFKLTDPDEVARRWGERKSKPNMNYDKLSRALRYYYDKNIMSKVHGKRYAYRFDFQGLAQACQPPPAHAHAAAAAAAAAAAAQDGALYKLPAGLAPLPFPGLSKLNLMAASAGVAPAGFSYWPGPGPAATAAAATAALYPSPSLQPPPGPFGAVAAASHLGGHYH
In short: as §1

ETV5 = ETV5 (Homo sapiens, UniProt P41161 1-510)
In short: as §1

SPIC = biological target: T8, SPIC (Homo sapiens, UniProt Q8N5J4 1-248)
T8 sequence: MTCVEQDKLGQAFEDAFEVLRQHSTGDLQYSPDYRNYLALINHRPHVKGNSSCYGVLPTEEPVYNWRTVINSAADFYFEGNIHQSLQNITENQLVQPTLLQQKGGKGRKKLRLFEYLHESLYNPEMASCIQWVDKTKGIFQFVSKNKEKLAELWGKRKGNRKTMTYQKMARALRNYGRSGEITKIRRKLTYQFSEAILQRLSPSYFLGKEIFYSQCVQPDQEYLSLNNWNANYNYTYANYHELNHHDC
In short: as §1

ELF4 = ELF4 (Homo sapiens, UniProt Q99607 1-663)
In short: as §1

ELK4 = biological target: T9, ELK4 (Homo sapiens, UniProt P28324-2 1-405)
T9 sequence: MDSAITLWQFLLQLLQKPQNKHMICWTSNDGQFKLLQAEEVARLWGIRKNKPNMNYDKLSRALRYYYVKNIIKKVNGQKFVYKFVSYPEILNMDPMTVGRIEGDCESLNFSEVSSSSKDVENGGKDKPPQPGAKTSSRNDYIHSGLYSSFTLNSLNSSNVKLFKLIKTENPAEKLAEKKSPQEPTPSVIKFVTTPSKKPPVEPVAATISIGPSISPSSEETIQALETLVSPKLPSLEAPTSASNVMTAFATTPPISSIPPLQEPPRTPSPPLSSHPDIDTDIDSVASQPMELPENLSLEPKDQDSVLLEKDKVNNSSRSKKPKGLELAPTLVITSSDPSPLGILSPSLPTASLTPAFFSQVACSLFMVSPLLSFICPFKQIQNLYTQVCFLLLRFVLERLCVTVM
In short: as §1

ETV2 = biological target: T10, ETV2 (Homo sapiens, UniProt O00321 1-342)
T10 sequence: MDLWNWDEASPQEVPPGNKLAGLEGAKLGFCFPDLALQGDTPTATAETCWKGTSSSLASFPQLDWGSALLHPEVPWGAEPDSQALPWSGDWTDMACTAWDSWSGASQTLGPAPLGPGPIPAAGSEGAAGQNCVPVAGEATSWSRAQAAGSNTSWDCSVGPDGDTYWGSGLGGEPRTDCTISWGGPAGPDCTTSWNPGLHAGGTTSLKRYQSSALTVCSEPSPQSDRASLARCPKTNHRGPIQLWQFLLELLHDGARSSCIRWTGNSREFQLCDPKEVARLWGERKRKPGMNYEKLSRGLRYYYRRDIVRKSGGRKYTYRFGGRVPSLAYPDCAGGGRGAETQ
In short: as §1

ELF3 = biological target: T11, ELF3 (Homo sapiens, UniProt P78545 1-371)
T11 sequence: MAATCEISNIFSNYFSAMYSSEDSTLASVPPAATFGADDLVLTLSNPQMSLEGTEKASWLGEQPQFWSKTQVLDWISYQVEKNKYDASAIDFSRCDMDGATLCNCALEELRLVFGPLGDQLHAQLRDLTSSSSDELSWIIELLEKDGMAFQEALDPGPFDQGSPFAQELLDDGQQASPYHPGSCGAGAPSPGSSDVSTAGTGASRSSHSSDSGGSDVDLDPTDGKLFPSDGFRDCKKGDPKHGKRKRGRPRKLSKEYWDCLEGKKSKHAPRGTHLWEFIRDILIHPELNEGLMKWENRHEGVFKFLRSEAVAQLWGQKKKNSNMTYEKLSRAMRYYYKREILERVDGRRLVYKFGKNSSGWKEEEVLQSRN
In short: as §1

ETV1 = ETV1 (Homo sapiens, UniProt P50549 1-477)
In short: as §1

ELF4, sequence (Q99607 whole entry): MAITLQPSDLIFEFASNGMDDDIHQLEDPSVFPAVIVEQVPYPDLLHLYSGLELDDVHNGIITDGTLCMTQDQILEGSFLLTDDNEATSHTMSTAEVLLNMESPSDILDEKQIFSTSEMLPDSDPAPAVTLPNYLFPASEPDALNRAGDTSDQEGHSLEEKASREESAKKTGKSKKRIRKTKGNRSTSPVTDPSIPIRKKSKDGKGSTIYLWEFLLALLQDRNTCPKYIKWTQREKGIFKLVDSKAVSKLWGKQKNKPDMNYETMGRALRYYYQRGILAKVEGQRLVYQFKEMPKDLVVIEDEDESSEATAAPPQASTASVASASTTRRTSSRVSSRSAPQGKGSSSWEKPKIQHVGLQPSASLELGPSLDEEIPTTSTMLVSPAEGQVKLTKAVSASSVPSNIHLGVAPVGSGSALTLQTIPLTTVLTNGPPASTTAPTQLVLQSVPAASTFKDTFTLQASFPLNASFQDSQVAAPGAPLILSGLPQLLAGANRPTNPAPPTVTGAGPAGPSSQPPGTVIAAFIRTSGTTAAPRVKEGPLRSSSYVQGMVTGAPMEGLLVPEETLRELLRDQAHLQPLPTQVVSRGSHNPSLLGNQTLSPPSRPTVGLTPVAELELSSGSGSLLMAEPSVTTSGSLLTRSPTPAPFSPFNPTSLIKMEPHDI
ETV1, sequence (P50549 whole entry): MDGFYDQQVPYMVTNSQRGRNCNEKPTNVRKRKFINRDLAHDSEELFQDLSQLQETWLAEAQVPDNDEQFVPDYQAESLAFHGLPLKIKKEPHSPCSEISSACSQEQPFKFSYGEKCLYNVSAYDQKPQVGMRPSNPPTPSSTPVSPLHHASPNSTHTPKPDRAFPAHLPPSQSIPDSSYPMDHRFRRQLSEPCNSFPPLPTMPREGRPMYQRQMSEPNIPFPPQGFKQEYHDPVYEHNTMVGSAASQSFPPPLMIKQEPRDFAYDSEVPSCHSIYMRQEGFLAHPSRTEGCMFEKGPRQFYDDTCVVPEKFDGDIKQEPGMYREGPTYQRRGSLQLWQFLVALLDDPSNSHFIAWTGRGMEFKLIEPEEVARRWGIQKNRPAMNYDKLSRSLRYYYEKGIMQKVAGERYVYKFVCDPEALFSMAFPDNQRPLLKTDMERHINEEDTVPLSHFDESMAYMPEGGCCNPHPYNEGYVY
ELF1, sequence (P32519 whole entry): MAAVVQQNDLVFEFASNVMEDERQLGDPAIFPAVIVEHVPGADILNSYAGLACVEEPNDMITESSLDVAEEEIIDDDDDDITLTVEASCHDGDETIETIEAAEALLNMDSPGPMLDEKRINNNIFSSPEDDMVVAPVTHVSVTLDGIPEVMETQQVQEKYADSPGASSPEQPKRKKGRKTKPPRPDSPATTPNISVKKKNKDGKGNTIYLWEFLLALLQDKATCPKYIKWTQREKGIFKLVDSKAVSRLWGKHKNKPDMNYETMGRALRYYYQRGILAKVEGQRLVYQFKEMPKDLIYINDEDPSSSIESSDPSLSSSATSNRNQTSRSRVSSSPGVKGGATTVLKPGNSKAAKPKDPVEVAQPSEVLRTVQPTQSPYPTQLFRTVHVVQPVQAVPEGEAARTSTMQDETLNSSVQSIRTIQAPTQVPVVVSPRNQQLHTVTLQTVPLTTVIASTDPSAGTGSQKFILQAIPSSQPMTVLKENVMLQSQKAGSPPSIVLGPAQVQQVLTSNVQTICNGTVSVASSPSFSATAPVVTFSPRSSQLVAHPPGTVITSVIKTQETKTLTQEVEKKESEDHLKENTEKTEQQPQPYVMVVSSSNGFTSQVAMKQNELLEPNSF
ETV5, sequence (P41161 whole entry): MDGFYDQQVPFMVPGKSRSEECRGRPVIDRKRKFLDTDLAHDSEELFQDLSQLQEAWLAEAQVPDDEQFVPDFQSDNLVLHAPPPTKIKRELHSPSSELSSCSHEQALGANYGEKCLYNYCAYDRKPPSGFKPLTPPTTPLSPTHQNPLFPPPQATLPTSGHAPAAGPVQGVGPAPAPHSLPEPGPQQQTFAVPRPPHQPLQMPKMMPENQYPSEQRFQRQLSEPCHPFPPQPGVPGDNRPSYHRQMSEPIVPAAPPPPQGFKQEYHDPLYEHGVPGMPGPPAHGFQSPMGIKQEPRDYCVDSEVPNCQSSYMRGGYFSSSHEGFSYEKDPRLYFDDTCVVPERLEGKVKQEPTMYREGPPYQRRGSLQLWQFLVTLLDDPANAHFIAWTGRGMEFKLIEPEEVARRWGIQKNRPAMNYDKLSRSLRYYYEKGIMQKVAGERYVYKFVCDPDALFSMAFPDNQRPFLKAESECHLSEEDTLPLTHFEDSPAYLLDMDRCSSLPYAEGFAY
SPIB, sequence (Q01892 whole entry): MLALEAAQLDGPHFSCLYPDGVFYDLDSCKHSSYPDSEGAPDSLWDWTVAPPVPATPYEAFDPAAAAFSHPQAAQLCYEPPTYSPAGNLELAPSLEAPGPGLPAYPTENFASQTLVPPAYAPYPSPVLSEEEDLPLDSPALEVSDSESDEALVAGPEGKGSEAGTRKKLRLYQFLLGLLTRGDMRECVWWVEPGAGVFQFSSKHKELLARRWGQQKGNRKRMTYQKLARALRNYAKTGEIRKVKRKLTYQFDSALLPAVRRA

Row | Sequence | binding signal (FLI1) | binding signal (ELK1) | binding signal (GABPA) | binding signal (ERG) | binding signal (ELF1) | binding signal (EHF) | binding signal (SPI1) | binding signal (SPIB) | binding signal (ELK3) | binding signal (FEV) | binding signal (ETV5) | binding signal (SPIC) | binding signal (ELF4) | binding signal (ELK4) | binding signal (ETV2) | binding signal (ELF3) | binding signal (ETV1)
1 | CACCAC | 1.15 fold enrichment (6-mer frequency, TF over GST control) | 1.2 fold enrichment (6-mer frequency, TF over GST control) | 1.23 fold enrichment (6-mer frequency, TF over GST control) | 1.18 fold enrichment (6-mer frequency, TF over GST control) | 1.18 fold enrichment (6-mer frequency, TF over GST control) | 1.11 fold enrichment (6-mer frequency, TF over GST control) | 1.18 fold enrichment (6-mer frequency, TF over GST control) | 1.14 fold enrichment (6-mer frequency, TF over GST control) | 1.06 fold enrichment (6-mer frequency, TF over GST control) | 1.19 fold enrichment (6-mer frequency, TF over GST control) | 1.1 fold enrichment (6-mer frequency, TF over GST control) | 1.3 fold enrichment (6-mer frequency, TF over GST control) | 1.13 fold enrichment (6-mer frequency, TF over GST control) | 1.22 fold enrichment (6-mer frequency, TF over GST control) | 1.14 fold enrichment (6-mer frequency, TF over GST control) | 1.24 fold enrichment (6-mer frequency, TF over GST control) | 1.16 fold enrichment (6-mer frequency, TF over GST control)
2 | CCCCCG | 1.21 fold enrichment (6-mer frequency, TF over GST control) | 1.09 fold enrichment (6-mer frequency, TF over GST control) | 1.03 fold enrichment (6-mer frequency, TF over GST control) | 1.18 fold enrichment (6-mer frequency, TF over GST control) | 1.1 fold enrichment (6-mer frequency, TF over GST control) | 1.1 fold enrichment (6-mer frequency, TF over GST control) | 1.08 fold enrichment (6-mer frequency, TF over GST control) | 1.09 fold enrichment (6-mer frequency, TF over GST control) | 1.07 fold enrichment (6-mer frequency, TF over GST control) | 1.2 fold enrichment (6-mer frequency, TF over GST control) | 1.08 fold enrichment (6-mer frequency, TF over GST control) | 1.14 fold enrichment (6-mer frequency, TF over GST control) | 1.18 fold enrichment (6-mer frequency, TF over GST control) | 1.16 fold enrichment (6-mer frequency, TF over GST control) | 1.03 fold enrichment (6-mer frequency, TF over GST control) | 1.22 fold enrichment (6-mer frequency, TF over GST control) | 1.04 fold enrichment (6-mer frequency, TF over GST control)
3 | ACAACA | 1.22 fold enrichment (6-mer frequency, TF over GST control) | 1.24 fold enrichment (6-mer frequency, TF over GST control) | 1.23 fold enrichment (6-mer frequency, TF over GST control) | 1.2 fold enrichment (6-mer frequency, TF over GST control) | 1.29 fold enrichment (6-mer frequency, TF over GST control) | 1.24 fold enrichment (6-mer frequency, TF over GST control) | 1.18 fold enrichment (6-mer frequency, TF over GST control) | 1.19 fold enrichment (6-mer frequency, TF over GST control) | 1.19 fold enrichment (6-mer frequency, TF over GST control) | 1.2 fold enrichment (6-mer frequency, TF over GST control) | 1.16 fold enrichment (6-mer frequency, TF over GST control) | 1.13 fold enrichment (6-mer frequency, TF over GST control) | 1.19 fold enrichment (6-mer frequency, TF over GST control) | 1.14 fold enrichment (6-mer frequency, TF over GST control) | 1.28 fold enrichment (6-mer frequency, TF over GST control) | 1.32 fold enrichment (6-mer frequency, TF over GST control) | 1.23 fold enrichment (6-mer frequency, TF over GST control)

Source: publication PMC7862700, “An all-to-all approach to the identification of sequence-specific readers for epigenetic DNA modifications on cytosine”
